Here are results for 130 sequences from a collection of fitness landscapes (doi:10.1038/s41467-024-54723-y).

Whole data set: some 18,000 sequences, median “TetR repression strength (sort-seq, GFP reporter)” near 0.23, cut for the highest 2% near 0.68. This excerpt belongs to a sample that is enriched for the highest values.

For this experiment, the target named is TetR (class B, Tn10) (UniProt P04483). Description: TetR repression strength (sort-seq, GFP reporter) (relative to tetO2 = 1); higher = stronger repression. The conditions noted are these: E. coli. The method, boiled down: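 Escherichia coli SIG10-MAX cells carried a low-copy plasmid library in which eight operator positions were randomized between a constitutive promoter and sfGFP, and TetR was expressed constitutively. After 5 h of growth at 37 °C in LB with 50 µg/mL chloramphenicol, 10^6 cells were FACS-sorted into 13 fluorescence bins, and each bin was Illumina-sequenced. Repression strength was the top bin index plus one minus the read-weighted mean bin, divided by the value for the unaltered operator. Across three independent transformations, only library members with ≥30 reads in every replicate and a CV ≤0.5 were averaged.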
Chain of TetR (class B, Tn10) (P04483 whole entry): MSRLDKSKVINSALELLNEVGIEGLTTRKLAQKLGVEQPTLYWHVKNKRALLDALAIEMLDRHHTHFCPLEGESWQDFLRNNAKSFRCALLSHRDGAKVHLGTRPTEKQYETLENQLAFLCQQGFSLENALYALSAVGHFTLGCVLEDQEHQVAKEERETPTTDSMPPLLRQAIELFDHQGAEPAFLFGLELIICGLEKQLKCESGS
For TCCCATAGAGTGCGTGAGA, the TetR repression strength came out at 0.18.

TCCCGATAAGTAGAAGAGA registered a TetR repression strength of 0.585.

TCCCCTAGAGTGCGCGAGA showed a TetR repression strength of 0.901.

TCCCGGTAAGTGATGGAGA: the TetR repression strength is 0.338.

TCCCTATCAGTCGTAGAGA: the TetR repression strength was determined as 0.557.

In turn, TCCCCTCAAGTTAGCGAGA yielded a TetR repression strength of 0.742.

Consider TCCCATGTAGTATGCGAGA, for which the TetR repression strength amounted to 0.327.

TCCCAAATAGTGGGGGAGA yielded a TetR repression strength of 1.1.

With TCCCTAACAGTGAAAGAGA, the TetR repression strength turned out to be 0.575.

In turn, TCCCAGTGAGTACCCGAGA displayed a TetR repression strength of 0.261.

Sequence TCCCTAACAGTGTTCGAGA yielded a TetR repression strength of 0.305.

Sequence TCCCGACGAGTAGTGGAGA registered a TetR repression strength of 0.171.

The sequence TCCCATACAGTCGTAGAGA gave a TetR repression strength of 0.0752.

In turn, TCCCACGAAGTAATAGAGA came in with a TetR repression strength of 0.379.

Take TCCCGTAGAGTATACGAGA: the TetR repression strength stood at 0.126.

TCCCTGCTAGTGATAGAGA came in with a TetR repression strength of 0.638.

Regarding TCCCAATCAGTCAAAGAGA, the TetR repression strength amounted to 0.676.

Take TCCCTTGAAGTCATTGAGA: the TetR repression strength amounted to 1.05.

As for TCCCAAGGAGTAGGAGAGA, the TetR repression strength is 0.119.

Sequence TCCCTAAAAGTGGAAGAGA displayed a TetR repression strength of 0.104.

For the sequence TCCCCGGTAGTTTGCGAGA, the TetR repression strength stood at 0.971.

In turn, TCCCTGCAAGTTGATGAGA came in with a TetR repression strength of 0.246.

For the sequence TCCCTAGTAGTAAGCGAGA, the TetR repression strength came out at 0.136.

Sequence TCCCAGGAAGTGATTGAGA displayed a TetR repression strength of 0.266.

For TCCCGCTAAGTGATAGAGA, the TetR repression strength came out at 0.69.

Sequence TCCCCACTAGTACGTGAGA returned a TetR repression strength of 0.363.

For the sequence TCCCTATGAGTGTGAGAGA, the TetR repression strength was determined as 0.252.

Turning to TCCCAATTAGTTTGAGAGA, the TetR repression strength came to 0.313.

TCCCCTGGAGTCCTGGAGA came in with a TetR repression strength of 0.439.

Consider TCCCTAAAAGTACAGGAGA, for which the TetR repression strength came to 0.262.

With TCCCAGACAGTACTCGAGA, the TetR repression strength is 0.444.

TCCCTATGAGTGAGCGAGA registered a TetR repression strength of 0.278.

For the sequence TCCCAAGAAGTGAAAGAGA, the TetR repression strength is 0.2.

In the case of TCCCGACTAGTCAGGGAGA, the TetR repression strength was found to be 0.515.

On to TCCCCTGTAGTGTGCGAGA, for which the TetR repression strength came to 0.297.

For TCCCCTGTAGTCGGGGAGA, the TetR repression strength came to 0.858.

As for TCCCCTCGAGTTGGGGAGA, the TetR repression strength was 0.121.

In turn, TCCCGAACAGTGTGTGAGA showed a TetR repression strength of 0.161.

TCCCCTTGAGTATGCGAGA registered a TetR repression strength of 1.05.

TCCCAGTCAGTGAAAGAGA came in with a TetR repression strength of 0.62.

TCCCATTTAGTCTATGAGA: the TetR repression strength was 0.279.

For TCCCTAGCAGTTGAGGAGA, the TetR repression strength stood at 0.0558.

With TCCCTATCAGTGTTAGAGA, the TetR repression strength worked out at 0.974.

The sequence TCCCGGGGAGTTGTGGAGA showed a TetR repression strength of 0.215.

The sequence TCCCTATGAGTGGGCGAGA yielded a TetR repression strength of 0.164.

As for TCCCGATGAGTCAGTGAGA, the TetR repression strength turned out to be 0.38.

In turn, TCCCAATCAGTTAGGGAGA had a TetR repression strength of 0.146.

In turn, TCCCCCAAAGTGAAGGAGA returned a TetR repression strength of 0.104.

Regarding TCCCTACTAGTAGTAGAGA, the TetR repression strength was 0.389.

As to TCCCGCTCAGTGACAGAGA, the TetR repression strength was 0.715.

With TCCCACGCAGTAGGGGAGA, the TetR repression strength stood at 0.689.

TCCCAGGCAGTAGGCGAGA came in with a TetR repression strength of 0.205.

Turning to TCCCATCGAGTCTGAGAGA, the TetR repression strength is 0.218.

For the sequence TCCCCTTAAGTACAGGAGA, the TetR repression strength came out at 0.72.

Sequence TCCCTTAAAGTGCTCGAGA displayed a TetR repression strength of 0.747.

For TCCCGTCTAGTTGAGGAGA, the TetR repression strength was determined as 0.24.

Turning to TCCCGACTAGTAACTGAGA, the TetR repression strength was determined as 0.613.

In turn, TCCCGATAAGTCGTCGAGA returned a TetR repression strength of 0.0276.

TCCCGGGAAGTTGATGAGA: the TetR repression strength stood at 0.0797.

TCCCTCACAGTGATAGAGA: the TetR repression strength was 0.513.

Sequence TCCCTTCTAGTATCGGAGA showed a TetR repression strength of 0.317.

In turn, TCCCGTCAAGTGGCCGAGA gave a TetR repression strength of 0.152.

On to TCCCTCGAAGTGCTTGAGA, for which the TetR repression strength turned out to be 0.406.

As for TCCCTGCGAGTGGAGGAGA, the TetR repression strength came out at 1.08.

TCCCAGTGAGTTCGCGAGA came in with a TetR repression strength of 0.402.

Turning to TCCCTATGAGTGGTGGAGA, the TetR repression strength was 0.119.

TCCCAGACAGTCATCGAGA had a TetR repression strength of 0.368.

As for TCCCAACAAGTGAATGAGA, the TetR repression strength came to 0.336.

Consider TCCCGGCCAGTTAGAGAGA, for which the TetR repression strength came to 0.129.

As for TCCCGCTAAGTTCCTGAGA, the TetR repression strength stood at 0.792.

For the sequence TCCCGCGTAGTGGTGGAGA, the TetR repression strength came to 0.256.

TCCCGTGGAGTTTCTGAGA: the TetR repression strength is 0.0476.

The sequence TCCCTGCGAGTATTTGAGA gave a TetR repression strength of 0.391.

For TCCCTAGTAGTGATAGAGA, the TetR repression strength amounted to 0.533.

The sequence TCCCGGACAGTTGGTGAGA came in with a TetR repression strength of 0.421.

Sequence TCCCGTTTAGTATTTGAGA displayed a TetR repression strength of 0.713.

Sequence TCCCGTTCAGTGATAGAGA showed a TetR repression strength of 0.819.

As for TCCCGGTGAGTAAACGAGA, the TetR repression strength was 0.0592.

As for TCCCGGGGAGTGGCTGAGA, the TetR repression strength stood at 0.301.

Regarding TCCCTCCAAGTGGGAGAGA, the TetR repression strength worked out at 0.14.

Consider TCCCTTTCAGTGACCGAGA, for which the TetR repression strength worked out at 0.946.

Sequence TCCCGCTCAGTGTCAGAGA yielded a TetR repression strength of 0.244.

Sequence TCCCGGGCAGTGGGGGAGA gave a TetR repression strength of 0.347.

TCCCATTTAGTCGGAGAGA: the TetR repression strength is 0.231.

Regarding TCCCCAGGAGTGGGCGAGA, the TetR repression strength worked out at 0.894.

The sequence TCCCTGCAAGTGGAAGAGA displayed a TetR repression strength of 0.276.

The sequence TCCCTATCAGTTATAGAGA returned a TetR repression strength of 0.809.

For the sequence TCCCGGTCAGTGAAAGAGA, the TetR repression strength is 0.692.

In turn, TCCCCGCCAGTAAAAGAGA returned a TetR repression strength of 0.389.

As for TCCCCTCCAGTTCTGGAGA, the TetR repression strength was found to be 0.342.

TCCCAAAAAGTTCCGGAGA displayed a TetR repression strength of 0.0327.

With TCCCTAGAAGTTTAAGAGA, the TetR repression strength was 0.0122.

TCCCTTTAAGTTGACGAGA yielded a TetR repression strength of 0.338.

As to TCCCACCAAGTGTTCGAGA, the TetR repression strength was determined as 0.311.

Turning to TCCCGCGTAGTGTACGAGA, the TetR repression strength was determined as 0.108.

Regarding TCCCGGACAGTTGGGGAGA, the TetR repression strength is 0.922.

Sequence TCCCTGCGAGTGATAGAGA registered a TetR repression strength of 0.618.

As for TCCCAGGGAGTTGACGAGA, the TetR repression strength was 0.0614.

TCCCAATCAGTGTAAGAGA registered a TetR repression strength of 0.74.

TCCCTATCAGTTGTTGAGA yielded a TetR repression strength of 0.441.

In turn, TCCCAATGAGTTCGTGAGA displayed a TetR repression strength of 0.

TCCCAAGCAGTGATAGAGA gave a TetR repression strength of 0.505.

Turning to TCCCCGTCAGTGCGGGAGA, the TetR repression strength was found to be 0.0283.

In turn, TCCCGTCAAGTGGTTGAGA came in with a TetR repression strength of 0.152.

For the sequence TCCCCAGCAGTGCTTGAGA, the TetR repression strength was determined as 0.311.

As to TCCCGGGTAGTCAAGGAGA, the TetR repression strength was determined as 0.296.

TCCCGCATAGTTATTGAGA gave a TetR repression strength of 0.197.

Turning to TCCCTTCTAGTTCTGGAGA, the TetR repression strength stood at 0.402.

The sequence TCCCCTTAAGTTAATGAGA displayed a TetR repression strength of 0.515.

Sequence TCCCAATAAGTGATTGAGA had a TetR repression strength of 0.408.

TCCCGGCAAGTGCTTGAGA showed a TetR repression strength of 0.155.

TCCCTTCTAGTCCGTGAGA came in with a TetR repression strength of 0.468.

TCCCTAAGAGTACTGGAGA registered a TetR repression strength of 0.401.

Turning to TCCCGCGGAGTCCTCGAGA, the TetR repression strength came out at 0.294.

Sequence TCCCGTGCAGTGATTGAGA registered a TetR repression strength of 0.165.

In turn, TCCCGGAAAGTAGCAGAGA displayed a TetR repression strength of 0.0718.

TCCCATGGAGTGATAGAGA showed a TetR repression strength of 0.548.

Take TCCCGTCTAGTACTCGAGA: the TetR repression strength was 0.262.

TCCCAGGCAGTTGACGAGA gave a TetR repression strength of 0.698.

For the sequence TCCCTATGAGTAGTGGAGA, the TetR repression strength worked out at 0.707.

In turn, TCCCCAGAAGTGATTGAGA yielded a TetR repression strength of 1.1.

In turn, TCCCTGTCAGTGCCAGAGA gave a TetR repression strength of 0.324.

Consider TCCCGGTTAGTCTTGGAGA, for which the TetR repression strength turned out to be 0.317.

TCCCCAGAAGTGGTAGAGA registered a TetR repression strength of 0.255.

Consider TCCCCACCAGTCAATGAGA, for which the TetR repression strength turned out to be 0.315.

TCCCTATCAGTGCGTGAGA showed a TetR repression strength of 0.546.

In turn, TCCCATAAAGTGACGGAGA yielded a TetR repression strength of 0.305.

As to TCCCTTCCAGTTACCGAGA, the TetR repression strength is 0.351.

For TCCCTGACAGTCGGTGAGA, the TetR repression strength was determined as 0.106.

As to TCCCGGTGAGTATCAGAGA, the TetR repression strength stood at 0.188.
